Common to all, as to assay: NCI-60 one-dose screen, 48 h (100 = growth as untreated, 0 = no growth, -100 = all killed)
Common to all, as to settings: 10 µM unless noted

Test [1] has as its system HCT-15 colon.
Test [2] has as its system HT29 colon.
Test [3] relates to SNB-75 CNS.
The test system of test [4] is SNB-19 CNS.
The test system of test [5] is U251 CNS.
Test [6] relates to PC-3 prostate.
Test [7] has as its system SK-MEL-5 melanoma.
Test [8] deals with UACC-62 melanoma.
Test [9] deals with LOX IMVI melanoma.
The test system of test [10] is SK-MEL-28 melanoma.
In test [11] the test system is EKVX NSCLC.
For test [12], the system named is SN12C renal.
For test [13], the system named is UO-31 renal.
The test system of test [14] is TK-10 renal.
For test [15], the system named is ACHN renal.
In test [16] the test system is CAKI-1 renal.
The subject of test [17] is A498 renal.
The subject of test [18] is CCRF-CEM leukemia.
Test [19] relates to MOLT-4 leukemia.

About 83,000 compounds went through this panel and 20% of them were active in at least one assay; those are over-represented in the sample as a whole.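 In brief: 96-well plates, 48 h treatment, single concentration, percent growth endpoint.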 A number with no mark means an inactive call. The source made the active and inactive calls. The calls were made as follows: active = growth percent below 10; inactive = the rest.

As to `CN1CCN(CCOc2cc(OC3CCOCC3)c3c(Nc4c(Cl)ccc5c4OCO5)ncnc3c2)CC1`, the growth in test [1] was 54.6%; in test [2], 7.45% (active); in test [3] it was -17.7% (active); in test [4], 54.6%; in [5], 67.3%; in test [6] it was 71%. Also, the growth in [7] is 87.4%; in test [8], 99.6%; in [9], 15.5%; in test [10] it was 104%; in test [11], 43.8%; in test [12] it was 46.1%. Also, the growth in test [13] was 17.7%; in [14] it was 5.06% (active); in test [15] it was 12.5%; in [16], 21.7%; in [17] it was 49.4%; in [18], 84.3%. For the same molecule, the growth in [19] is 56.2%.
As to `Cc1cccc(Cl)c1NC(=O)c1cnc(Nc2cc(N3CCOCC3)cc(S(C)(=O)=O)c2)s1`, the growth in [1] is 43.3%; in test [2] it was -68% (active); in test [3], -50.1% (active); in test [4] it was 40.5%; in test [5], 50%; in [6], 44.3%. Besides, the growth in test [7] is 57.9%; in [8] it was 41.3%; in [9], -58.4% (active); in test [10], 52.6%; in [11], 27.7%; in test [12] it was 28.6%. The growth is 2.76% (active) in test [13]; -64.6% (active) in test [14]; -2.99% (active) in test [15]; -27.7% (active) in test [16]; -13.6% (active) in [17]; 72.7% in test [18]. Besides, the growth in test [19] is 24.8%.
Turning to `N#Cc1c(-c2ccc(Cl)cc2)csc1NC(=O)Nc1cccc(C(F)(F)F)c1`, the growth is 11.7% in test [1]; 13% in test [2]; 29.3% in test [3]; 12.1% in test [4]; 6.02% (active) in [5]; 11.1% in test [6]. Besides, the growth in test [7] was 22.4%; in test [8], 12.5%; in test [9] it was 5.9% (active); in test [10], 14.3%; in test [11], 17.3%; in test [12], -17.2% (active). In addition, the growth is -2.89% (active) in [13]; 20.1% in test [14]; 1.09% (active) in test [15]; 27.8% in test [16]; 13.8% in [17]; 14.1% in test [18]. For the same molecule, the growth in test [19] was 7.5% (active).
For the molecule `C[C@H](NC(=O)c1c(N)nn2cccnc12)c1cc2cccc(C#Cc3cnn(C)c3)c2c(=O)n1-c1ccccc1`, the growth was 10.6% in test [1]; 2.38% (active) in test [2]; -6.15% (active) in [3]; 39.3% in test [4]; 16.7% in [5]; 18.9% in test [6]. Also, the growth in test [7] was 44%; in test [8] it was 15.6%; in test [9] it was 7.86% (active); in [10], 45.5%; in test [11], 33.9%; in [12], 40.6%. The growth in test [13] is 10.6%; in test [14] it was -9.96% (active); in test [15] it was 20.7%; in test [16], 21.3%; in test [17], -24.3% (active); in [18], 13.8%. Besides, in test [19], the growth was -4.98% (active).
Consider `CCc1nc(C(N)=O)c(Nc2ccc(N3CCC(N4CCN(C)CC4)CC3)c(OC)c2)nc1NC1CCOCC1`, for which the growth in test [1] was 25%; in test [2] it was -23.9% (active); in test [3], -45.3% (active); in test [4], 29.8%; in test [5], 32%; in [6], 36.3%. The growth is 66.4% in [7]; 25.3% in test [8]; -84.9% (active) in [9]; 24% in test [10]; 46.6% in test [11]; 29.2% in test [12]. The growth in test [13] was 4.67% (active); in test [14], 25.4%; in [15], 29%; in test [16] it was 20.2%; in test [17] it was -92.6% (active); in test [18], 6.04% (active). Further, the growth in test [19] was 17.2%.
On to `C=CC(=O)N1CCC(Oc2cc3c(Nc4ccc(Cl)c(Cl)c4F)ncnc3cc2OC)CC1`, for which the growth in [1] was 21.2%; in test [2] it was -16.4% (active); in [3], -18.4% (active); in test [4], 32.4%; in [5], 32.8%; in test [6], 14.2%. The growth is 18.7% in test [7]; 20.7% in test [8]; -66.1% (active) in test [9]; 63.3% in test [10]; 18.7% in test [11]; 15.8% in test [12]. For the same molecule, the growth in [13] is -31.6% (active); in test [14] it was -7.41% (active); in [15] it was -3.88% (active); in [16], -34.2% (active); in test [17] it was -69.8% (active); in test [18], 20.9%. Also, in test [19], the growth is -10.5% (active).
For the molecule `CC[C@H](Nc1ncnc2nc[nH]c12)c1nc2cccc(F)c2c(=O)n1-c1ccccc1`, the growth was 88.9% in test [1]; 50.4% in test [2]; 25.8% in test [3]; 71.5% in [4]; 77% in [5]; 50.9% in test [6]. Further, the growth is 80.2% in test [7]; 39.1% in test [8]; 74.6% in test [9]; 69.3% in test [10]; 80.1% in [11]; 51.6% in [12]. Besides, the growth in [13] was 31.3%; in test [14] it was 17.4%; in [15], 41.5%; in [16], 52.9%; in test [17] it was -14.3% (active); in [18], 52.3%. Besides, in [19], the growth was 62.2%.
`CCS(=O)(=O)N1CCN(c2ccc(Nc3ncc(C(N)=O)c(NC4CC4)n3)cc2)CC1`: the growth in test [1] is 58.2%; in test [2], 76.2%; in [3] it was 88%; in test [4] it was 105%; in [5], 93.4%; in test [6], 92.4%. Also, the growth is 66.8% in test [7]; 101% in test [8]; 73.7% in test [9]; 83.3% in test [10]; 91.6% in [11]; 62.8% in test [12]. In addition, the growth in [13] is 52.9%; in test [14], 87.3%; in [15], 85.1%; in test [16], 97.6%; in test [17] it was 95.6%; in [18], 27.6%. Further, the growth in test [19] was 51.7%.

These data come from PubChem BioAssay (NCI).
